# Measurements from PubChem BioAssay (NCI).
# Compounds without any hit were thinned out: in the full panel of roughly 83,000, 20% have a hit.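 Values shown are percent growth following 48 h exposure of cells in 96-well plates to a single concentration of compound; below 10 was considered active.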 A number with no mark means an inactive call. Activity calls are given as the source filed them.
# Tested on: MCF7 breast
# Assay: NCI-60 one-dose screen, 48 h (100 = growth as untreated, 0 = no growth, -100 = all killed)
# Details: 10 µM unless noted
row,Structure (SMILES),growth
1,CC(C)(C)c1nn(-c2ccccc2)c2c1CC1(CN2Cc2ccc3c(c2)OCO3)C(=O)c2ccccc2C1=O,97.9%
2,COc1ccc(-c2cc(-c3ccc(N(C)C)cc3)nc(NC(=O)c3ccncc3)n2)cc1,78%
3,Nc1nc(-c2ccc(F)cc2)cc(-c2cnn(-c3ccccc3)n2)n1,79.9%
4,CC(=O)CC(C)(C)c1ccc(Cl)cc1,105%
5,Nc1c(C(=O)Nc2ccccc2Cl)sc2nc3c(cc12)CCCCCC3,13.8%
6,O=C(Nc1ccc(Nc2cc(Nc3ccccc3)ncn2)cc1)Nc1cc(C(F)(F)F)ccc1F,51.6%
7,CCOC(=O)C(Cc1cc(I)c(O)c(I)c1)NC(=O)c1ccccc1 (stereo not drawn),92.5%
8,CC[C@H](Nc1cc(C)nc(N)n1)c1nc2cccc(NCc3ccc(C(=O)NO)cc3)c2c(=O)n1-c1ccccc1,24.7%
9,C=C1CCC2C3(C)COC(c4cccc(Cl)c4)OC3CCC2(C)C1/C=C/C1=CCOC1=O (stereo not drawn),42%
10,CCN(CC)CC(O)CNc1c2ccc([N+](=O)[O-])cc2nc2cc(OC)c(OC)cc12 (stereo not drawn),-22.9% (active)
11,COc1cc(-c2c3sc(=O)[nH]c3nc3c2c(=O)[nH]n3C(C)C)cc2c1OCO2,91.7%
12,O=S(=O)(Nc1ccc(F)c(Cl)c1)c1ccc(-c2cnc(C3CC3)o2)cc1,15.5%
13,COc1ccc(/C=c2/c(=O)[nH]c3nc4sc(C)c(C)c4c(=O)n23)cc1,93.6%
14,Fc1ccc(Cc2ccc(F)cc2)cc1,99%
15,CC(C)c1c(C(=O)Nc2ccccc2)c(-c2ccccc2)c(-c2ccc(F)cc2)n1CC[C@@H]1CC=CC(=O)O1,-22.8% (active)
16,COc1ccc2nc3cc(Cl)ccc3c(N3CCN(c4ccnc(N5CCN(C)CC5)n4)CC3)c2c1,-55.8% (active)
17,COc1cc(NCCCCN=C(N)NC(N)=NC(C)C)c2ncccc2c1,-94.3% (active)
18,CS(=O)CCCCCN=C=S (stereo not drawn),0.852% (active)
19,O=C(CO[N+](=O)[O-])Nc1ccc(C(=O)/C=C/c2ccc3c(c2)OCO3)cc1,26.2%

row,Structure (SMILES),growth
1,O=C(CCN1CCOCC1)Nc1ccc(Cn2nnc3c2C(=O)c2nnn(Cc4ccc(NC(=O)CCN5CCOCC5)cc4)c2C3=O)cc1,-56.3% (active)
2,O=C1Nc2ccccc2/C1=C/C(=N/c1nnc(-c2ccc(Cl)cc2)s1)c1ccccc1,28.5%
3,Cc1ccc(SCN2CCN(c3cccc(Cl)c3)CC2)cc1,85.2%
4,COc1ccccc1N1CCN(CCn2c(=O)c3c(c4ccccc4n3C)n(C)c2=O)CC1,93.2%
5,CS(=O)(CCCCN=C=S)=NC(=O)c1c(F)c(F)c(F)c(F)c1F (stereo not drawn),12.8%
6,O=C(Cn1cc(CN2C(=O)c3ccccc3S2(=O)=O)nn1)Nc1ccc([N+](=O)[O-])cc1Cl,83%
7,c1ccc(-c2nc(N3CCOCC3)c3c4c(sc3n2)CCCCC4)nc1,23.7%
8,O=[N+]([O-])c1c(F)cccc1Nc1cccc(F)c1,90.3%
9,CC1(C)CC(=O)C(c2c(-c3ccccc3)[nH]c3[nH]c(=S)[nH]c(=O)c23)=C(O)C1,99.6%
10,O=C([C@@H](COCc1ccccc1)N1C(=O)[C@@H](N2C(=O)OC[C@@H]2c2ccccc2)[C@H]1/C=C/c1ccccc1)N1CCC(CCN2CCCCC2)CC1,74.9%
11,COc1cc(/C=N\NC(=O)CN2CCN(c3cc4c(cc3F)c(=O)c(C(=O)N/N=C/c3ccc(O)c(OC)c3)cn4C3CC3)CC2)ccc1O,12.5%
12,CC/C=C\C[C@H](O)C/C=C1/C(=O)C=C[C@@H]1C/C=C\CCCC(N)=O,7.66% (active)
13,ClC1=C2NC=NC2n2c(nnc2-c2ccc(Cl)cc2)N1 (stereo not drawn),85.6%
14,COc1ccc(C(=O)c2sc3nc(-c4ccccc4OC)ccc3c2N)cc1OC,62.1%
15,CCN1CCN(Cc2ccc(NC(=O)Nc3nc4ccc(Oc5ccnc(C(=O)NC)c5)cc4s3)cc2C(F)(F)F)CC1,-39.3% (active)
16,COc1ccc2nc3cc(Cl)ccc3c(N3CCN(c4nccc(NCc5ccccc5)n4)CC3)c2c1,24.6%
17,C=C1CCC2C3(C)COC(c4ccc(SC)cc4)OC3CCC2(C)C1C/C=C1/C(=O)OCC1O (stereo not drawn),27.7%
18,O=c1[nH]c(-c2ccccn2)nc2sc3c(c12)CCCCC3,32.9%
19,COc1ccc(C/C(C)=C(\c2ccc(Cl)cc2)c2ccc(OCCN3CCCCCC3)cc2)cc1,62.7%
